{
  "source": "PubChem BioAssay (Tox21)",
  "note": "Inconclusive results are not listed. The source made the active and inactive calls. Calls follow the shape of the full dose curve. % is scaled to controls: 0 for no effect and ±100 for the full control effect.",
  "data": [
    {"test": "p53 small molecule agonists, cell-based qHTS assay with human liver microsomes (AID 1963577);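 also: p53 response element beta-lactamase reporter cells with liver microsomes plus NADPH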", "settings": "HCT-116 p53RE-bla with human liver microsomes, ratio, 16 h; series mostly up to 66 µM; activation: at the top concentration", "description": "National Center for Advancing Translational Sciences [NCATS]\nDivision of Preclinical Innovation [DPI]\nU.S. Environmental Protection Agency [EPA]\nNational Institutes of Environmental Health Sciences [NIEHS]\nNational Toxicology Program [NTP]\nU.S. Food and Drug Administration [FDA]\np53, a tumor suppressor protein, is activated following cellular insult, including DNA damage and other cellular stresses. The activation of p53 regulates cell fate by inducing DNA repair, cell cycle arrest, apoptosis, or cellular senescence. The activation of p53, therefore, is a good indicator of DNA damage and other cellular stresses. […] The activation of the reporter gene under culture conditions can be detected by fluorescence intensity.\nTox21 Assay Protocol Summary:\nThe p53RE-bla cells were dispensed at 4,000cells/3ul/well in 1536-well black-clear bottom plates. After the assay plates were incubated at 37 C, 5% CO2 incubator for 5 hours, 23 nL of compounds dissolved in DMSO, positive controls or DMSO only was transferred to the assay plate. Following compound addition, 3 uL of human liver microsomes (XenoTech, Kansas City, KS) at final concentration of 0.5 mg/mL and 1uL of Beta-Nicotinamide adenine dinucleotide 2-phosphate (NADPH) at final concentration of 0.5 mg/mL were transferred to the assay plate. The plates were incubated at 37 C for 16 hours. 1 uL of LiveBLAzer detection mixture was added to each well and the plates were incubated at room temperature in the dark for 2 h.", "values": [
      {"smiles": "FC(F)(F)c1ccc(Cl)cc1Cl", "activation": "-2.85% (inactive)"},
      {"smiles": "CN1Cc2cc(C(=O)N3CCC(C4CCNCC4)CC3)ccc2N[C@@H](CC(=O)O)C1=O", "activation": "9.97% [at 30.3 µM] (inactive)"},
      {"smiles": "Brc1ccc(-c2ccccc2)cc1", "activation": "0.265% (inactive)"},
      {"smiles": "CCCN(CCC)c1c([N+](=O)[O-])cc(C(F)(F)F)c(N)c1[N+](=O)[O-]", "activation": "-3.11% (inactive)"},
      {"smiles": "CCCC(C)C=O", "note": "(stereo not given)", "activation": "-1.53% (inactive)"},
      {"smiles": "CC(C)=CCC1=C(O)c2ccccc2C(=O)C1=O", "activation": "13.4% (inactive)"},
      {"smiles": "CC(C)(Oc1ccc(Cl)cc1)C(=O)OCCCOC(=O)C(C)(C)Oc1ccc(Cl)cc1", "activation": "0% [at 30.3 µM] (inactive)"},
      {"smiles": "CCCCCCC/C=C/C=O", "activation": "-0.555% (inactive)"},
      {"smiles": "CN1[C@@H]2CC[C@H]1CC(OC(=O)c1c[nH]c3ccccc13)C2", "note": "(stereo not given in full)", "activation": "6.41% [at 30.3 µM] (inactive)"},
      {"smiles": "C=CCn1c(=O)n(CC=C)c(=O)n(CC=C)c1=O", "activation": "1.37% (inactive)"},
      {"smiles": "CC(=O)NCCCCCC(=O)O", "activation": "-0.283% [at 30.3 µM] (inactive)"},
      {"smiles": "O=C(O)c1cn(C2CC2)c2cc(Cl)c(F)cc2c1=O", "activation": "0.0743% [at 30.3 µM] (inactive)"},
      {"smiles": "CC(N)C(=O)OC(C)(C)Cc1ccc(Cl)cc1", "note": "(stereo not given)", "activation": "-0.303% [at 30.3 µM] (inactive)"},
      {"smiles": "COC(=O)CCCCCCCCC(=O)OC", "activation": "-0.717% (inactive)"},
      {"smiles": "Nc1ccc(Cl)c([N+](=O)[O-])c1", "activation": "3.11% (inactive)"},
      {"smiles": "OCCCc1cccnc1", "activation": "-0.302% (inactive)"},
      {"smiles": "O=C1c2ccccc2C(=O)C1(O)O", "activation": "3.37% (inactive)"},
      {"smiles": "Nc1nc(-c2ccccc2)c(Br)c(=O)[nH]1", "activation": "11.3% [at 30.3 µM] (inactive)"},
      {"smiles": "CCCCCCCCCCCCCCCCCl", "activation": "1.18% [at 13.5 µM] (inactive)"},
      {"smiles": "C[C@H](O)C(=O)Nc1c(I)c(C(=O)NC(CO)CO)c(I)c(C(=O)NC(CO)CO)c1I", "activation": "-2.15% [at 30.3 µM] (inactive)"},
      {"smiles": "Oc1cccc2cc3cccc(O)c3c(O)c12", "activation": "0.344% (inactive)"},
      {"smiles": "[O]=[Bi]", "activation": "-14.4% [at 5.99 µM] (inactive)"},
      {"smiles": "c1cc2c3c(c1)ccc1cccc(c13)C2", "activation": "9.8% (inactive)"},
      {"smiles": "CCCCCCCC/C=C\\CCCCCCCCN", "activation": "-0.435% [at 30.3 µM] (inactive)"},
      {"smiles": "C#CC(O)CCCCC", "note": "(stereo not given)", "activation": "-1.62% (inactive)"},
      {"smiles": "COC(=O)CCCC(=O)O", "activation": "-2.42% (inactive)"},
      {"smiles": "OC[C@H]1O[C@@H](O[C@@H]2[C@@H](CO)O[C@](O)(CO)[C@H]2O)[C@H](O)[C@@H](O)[C@H]1O", "activation": "-1.1% [at 30.3 µM] (inactive)"},
      {"smiles": "O=C(O)C(Cc1cc(I)c(O)c(I)c1)c1ccccc1", "note": "(stereo not given)", "activation": "-1.58% [at 30.3 µM] (inactive)"},
      {"smiles": "CCN(CC)CCNC(=O)c1cc(Cl)c(N)cc1OC", "activation": "1.16% [at 30.3 µM] (inactive)"},
      {"smiles": "CCCCCC#CC(=O)OC", "activation": "-8.03% (inactive)"},
      {"smiles": "CCOC(=O)COc1cc(-n2ncc(C(F)(F)F)c(C)c2=O)c(F)cc1Cl", "activation": "2.7% (inactive)"},
      {"smiles": "CCOc1nc(F)cc2nc(S(=O)(=O)Nc3c(Cl)cccc3C(=O)OC)nn12", "activation": "-0.251% (inactive)"},
      {"smiles": "COc1ccc(C2C(=O)c3ccccc3C2=O)cc1", "activation": "0.305% [at 30.3 µM] (inactive)"},
      {"smiles": "COCCO", "activation": "-0.475% (inactive)"},
      {"smiles": "On1nnc2ccccc21", "activation": "-0.658% (inactive)"},
      {"smiles": "S=C(SSSSSSC(=S)N1CCCCC1)N1CCCCC1", "activation": "-17.2% [at 13.5 µM] (inactive)"},
      {"smiles": "Cc1ccc2c(c1)C(=O)c1ccccc1C2=O", "activation": "-0.928% (inactive)"},
      {"smiles": "CC(CNC1CCCCC1)OC(=O)c1ccccc1", "note": "(stereo not given)", "activation": "-3.3% [at 30.3 µM] (inactive)"},
      {"smiles": "CCCNC(C)C(=O)Nc1ccccc1C", "note": "(stereo not given)", "activation": "-1.24% [at 30.3 µM] (inactive)"},
      {"smiles": "Cc1ccco1", "activation": "0.345% (inactive)"}
    ]}
  ]
}
